# Molecular target: NADPH oxidase 5 (Homo sapiens) (UniProt Q96PH1)
# Assay: compounds shifting NOX5 Amplex Red fluorescence – cell-based, HEK293-NOX5, NOX inhibitor project, primary screen (AID 1161)
# Conditions: HEK293-NOX5, ionomycin, 45 min, higher = more signal
# Chain of NADPH oxidase 5 (Homo sapiens) (Q96PH1 whole entry, looked up): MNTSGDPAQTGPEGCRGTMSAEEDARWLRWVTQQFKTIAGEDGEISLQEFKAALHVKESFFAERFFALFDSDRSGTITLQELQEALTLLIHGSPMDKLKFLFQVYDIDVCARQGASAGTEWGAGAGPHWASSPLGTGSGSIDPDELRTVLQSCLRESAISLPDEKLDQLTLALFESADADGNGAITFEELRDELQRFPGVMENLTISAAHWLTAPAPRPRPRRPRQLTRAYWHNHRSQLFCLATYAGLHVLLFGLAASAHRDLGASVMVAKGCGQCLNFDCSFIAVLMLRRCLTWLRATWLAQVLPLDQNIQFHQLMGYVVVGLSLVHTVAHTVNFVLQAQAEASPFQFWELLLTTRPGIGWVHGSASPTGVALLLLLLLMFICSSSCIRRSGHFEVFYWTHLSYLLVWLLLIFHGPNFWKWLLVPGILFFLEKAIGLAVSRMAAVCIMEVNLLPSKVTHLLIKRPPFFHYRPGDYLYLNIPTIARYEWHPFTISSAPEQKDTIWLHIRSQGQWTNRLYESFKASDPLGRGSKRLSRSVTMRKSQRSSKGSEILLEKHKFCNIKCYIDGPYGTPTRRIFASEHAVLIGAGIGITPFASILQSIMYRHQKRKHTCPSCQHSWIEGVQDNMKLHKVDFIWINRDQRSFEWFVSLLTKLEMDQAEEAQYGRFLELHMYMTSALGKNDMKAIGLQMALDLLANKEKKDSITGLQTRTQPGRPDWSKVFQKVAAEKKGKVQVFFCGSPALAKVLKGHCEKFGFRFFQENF
row,Structure (SMILES),z-score
1,CO[C@@H]1C=CCC(=O)N[C@@H](C)C(=O)OC[C@@H](NS(=O)(=O)c2ccc(C)cc2)[C@H](C)C=CCC(=O)OC[C@H]1C,-0.0177
2,O=C1[C@H]2[C@H]3[C@H](O)[C@H](O)CC(=NO[C@@H]4O[C@H](CO)[C@@H](O)[C@H](O)[C@H]4O)[C@@H]3CC[C@H]2C(=O)N1C1CCCCC1,0.573
3,CCOC(=O)[C@H](CC(C)C)NC(=O)CCC1CC(OC(=O)NCc2ccc3c(c2)OCO3)CC2(CCCC(COC(=O)NCCOc3ccccc3)O2)O1 (stereo partly drawn),-0.0957
